PMC5540273 (PLoS ONE, 2017)

Assays:
Settings in all cases: concentration: 1 μM, replicates: in singlicate; n = 1
[1] = test system: ACVR1
[2] = test system: ACVR2A
[3] = test system: ACVR2B
[4] = test system: ACVRL1
[5] = test system: T1, ADCK3
T1 construct: gene CABC1

[6] = test system: ADCK4
[7] = test system: AKT1
[8] = test system: AKT2
[9] = test system: AKT3
[10] = test system: ALK
[11] = test system: T2, AMPK-alpha1
T2 construct: gene PRKAA1

[12] = test system: T3, AMPK-alpha2
T3 construct: gene PRKAA2

[13] = test system: ANKK1
[14] = test system: T4, ARK5
T4 construct: gene NUAK1

[15] = test system: T5, ASK1
T5 construct: gene MAP3K5

[16] = test system: T6, ASK2
T6 construct: gene MAP3K6

[17] = test system: AURKA
[18] = test system: AURKC
[19] = test system: AXL
[20] = test system: AURKB
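Note: KINOMEscan kinase panel screen.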

SMILES	%Inh [1] [%]	%Inh [2] [%]	%Inh [3] [%]	%Inh [4] [%]	%Inh [5] [%]	%Inh [6] [%]	%Inh [7] [%]	%Inh [8] [%]	%Inh [9] [%]	%Inh [10] [%]	%Inh [11] [%]	%Inh [12] [%]	%Inh [13] [%]	%Inh [14] [%]	%Inh [15] [%]	%Inh [16] [%]	%Inh [17] [%]	%Inh [18] [%]	%Inh [19] [%]	%Inh [20] [%]
Cc1cnc(N)c(/C=C/c2cncc(C(=O)NCCc3ccc(Cl)cc3Cl)c2)c1.Cl [GSK190937]	0	0	0	0	25	13	0	0	0	0	3	18	3	1	2	0	1	12	5	
CC(C)c1cc(-c2ccc3c(N)n[nH]c3c2)nc(N)n1 [GSK2250882]	0	0	0	0	13	37	0	17	0	0	0	0	8	0	0	7		56	0	18
Fc1ccc(-c2nc3n(c2-c2ccncc2)CCS3)cc1 [GI98581]	0	0	20	0	13	23	0	13	9	28	14	0	0	0	5	13	0	43	6	0
O=C1NC(=O)C(c2ccc(Cl)cc2)=C1Nc1ccc(O)cc1 [SB-340867]	11	0	0	0	0	0	1	0	0	0	0	0	0	0	0	0	0	0	18	9
CN1c2ccc(-c3ccc(C(N)=O)cc3)cc2-c2[nH]ncc2S1(=O)=O	0	8	16	16	0	3	3	0	0	30	0	0	0	0	0	0	0	0	5	21
COc1ccc(Nc2nccc(N3CCC(NC(=O)c4cc5ccccc5s4)C3)n2)cc1 (stereo not drawn) [GSK1379738]	0	0	0	0	0	37	0	5	0	25	0	3	3	19	12	11	14	22	7	0
O=c1cc(N2CCOCC2)nc2n(Cc3ccccc3F)ccn12 [GSK2297428]	0	0	0	0	13	8	0	0	0	0	0	0	9	0	0	0	0	0	0	13
COc1cccc(NC(=O)Nc2ccc(C)c(-c3ccc(C(=O)Nc4ccncc4)cc3)c2)c1 [GSK1398474]	0	0	12	0	30	12	0	16	0	23	0	13	10	20	2	0	14	40	25	0
Cl.Cl.Cl.N#Cc1ccc(CCNc2nccc(-c3cccc(CN4CCNCC4)c3)n2)cc1 [GSK2137462]	11	0	0	0	23	22	0	5	5	15	25	14	15	17	20	4	20	15	44	0
CS(=O)(=O)CCNCc1nc(-c2ccc3ncnc(Nc4ccc5c(cnn5Cc5ccccc5)c4)c3c2)cs1.Cl.Cl [GW569716]	1	0	0	0	10	54	0	2	0	31	0	0	0	0	0	0	32	0	0	29
CNC(=O)c1ccc(C)c(-n2c(C)cc(OCc3ccc(F)cc3F)c(Br)c2=O)c1	0	0	2	0	0	0	0	2	0	0	0	5	0	0	15	0	0	0	0	0
COc1ccc(Nc2nccc(NCCNC(=O)Nc3cc(C)ccc3C)n2)cc1 [GSK1379899]	2	2	6	0	0	0	0	0	0	1	0	0	0	0	0	0	0	36	4	14
Fc1ccc(-c2nc[nH]c2-c2ccncc2)cc1 [SB-217360]	0	5	50	0	0	18	4	0	0	10	5	0	0	0	0	0	8	0	0	33
CS(=O)(=O)Cc1ccc(Nc2nccc(-c3c(-c4cccc(NC(=O)C5CCCCC5)c4)nn4ncccc34)n2)cc1 [GSK350559]	18	0	0	0	24	0	23	4	0	29	2	2	0	0	0	34	9	49	18	15
Cn1cncc1-c1cc2c(Nc3ccc(OCc4ccccc4)cc3)ncnc2cn1 [GW281179]	5	0	18	0	7	24	0	5	0	23	0	0	0	13	9	0	0	5	0	25
Fc1ccc(-c2nn3cccc(F)c3c2-c2ccncc2)cc1 [GW475620]	11	0	47	22	12	9	0	14	29	16	42	19	0	16	8	0	0	46	3	45
